The test system of this test is E. coli BW25113 marRABp lux reporter. Briefly: promoter activity interaction Z-score (Lux/OD deviation from empty-vector control); higher = stronger promoter induction by the compound. The protocol: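 E. coli BW25113 (wild type or ΔmarA/ΔsoxS/Δrob) carrying pTU175 luxCDABE promoter reporters was grown in LB in 384-well plates at 37°C with each of 94 compounds at 4 two-fold concentrations, in biological duplicates. Luminescence and OD600 were read every 30 min for 12 h and integrated as AUC over 8 h (0-8 h WT, 1-9 h mutants). Lux AUC was divided by OD AUC; the interaction score is the residual of a Huber robust fit of each promoter against the empty-vector control, then Z-transformed per promoter.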

± gives the standard deviation of the averaged measurements.

Regarding `CN(C)[C@@H]1C(O)=C(C(N)=O)C(=O)[C@@]2(O)C(O)=C3C(=O)c4c(O)cccc4[C@@](C)(O)[C@H]3C[C@@H]12` [Tetracycline], the “promoter activity interaction Z-score” value (0.056 µg/ml, genetic background: wild type) was determined as 0.665 ± 0.88; the “promoter activity interaction Z-score” value (0.056 µg/ml, genetic background: ΔmarA) was 1.07 ± 0.1; the “promoter activity interaction Z-score” value (0.056 µg/ml, genetic background: Δrob) was determined as 0.256 ± 0.36; the “promoter activity interaction Z-score” value (0.056 µg/ml, genetic background: ΔsoxS) came out at 0.136 ± 0.061; the “promoter activity interaction Z-score” value (0.11 µg/ml, genetic background: wild type) worked out at 2.13 ± 0.84; the “promoter activity interaction Z-score” value (0.11 µg/ml, genetic background: ΔmarA) turned out to be 1.76 ± 0.44. Moreover, the “promoter activity interaction Z-score” value by setting is: (0.11 µg/ml, genetic background: Δrob) 0.771 ± 0.16; (0.11 µg/ml, genetic background: ΔsoxS) 1.22 ± 0.7; (0.22 µg/ml, genetic background: wild type) 2.83 ± 0.4; (0.22 µg/ml, genetic background: ΔmarA) 3.06 ± 0.18; (0.22 µg/ml, genetic background: Δrob) 1.16 ± 0.43; (0.22 µg/ml, genetic background: ΔsoxS) 2.13 ± 0.087. Also, the “promoter activity interaction Z-score” value is 2.24 ± 1 (0.44 µg/ml, genetic background: wild type); 0.451 ± 0.1 (0.44 µg/ml, genetic background: ΔmarA); 0.992 ± 0.29 (0.44 µg/ml, genetic background: Δrob); 2.56 (0.44 µg/ml, genetic background: ΔsoxS).

For `NC[C@H]1O[C@H](O[C@H]2[C@H](O)[C@@H](O[C@H]3O[C@H](CO)[C@@H](O)[C@H](N)[C@H]3O)[C@H](N)C[C@@H]2N)[C@H](N)C[C@@H]1O` [Tobramycin], the “promoter activity interaction Z-score” value runs as follows: (0.12 µg/ml, genetic background: wild type) -0.211 ± 0.075; (0.12 µg/ml, genetic background: ΔmarA) -0.0912 ± 0.16; (0.12 µg/ml, genetic background: Δrob) -0.0729 ± 0.021; (0.12 µg/ml, genetic background: ΔsoxS) -0.3 ± 0.41; (0.23 µg/ml, genetic background: wild type) -0.379 ± 0.14; (0.23 µg/ml, genetic background: ΔmarA) -0.269 ± 0.26. In addition, the “promoter activity interaction Z-score” value was -0.264 ± 0.11 (0.23 µg/ml, genetic background: Δrob); -0.0572 ± 0.44 (0.23 µg/ml, genetic background: ΔsoxS); 0.112 ± 0.2 (0.47 µg/ml, genetic background: wild type); 0.108 ± 0.0063 (0.47 µg/ml, genetic background: ΔmarA); 0.123 ± 0.14 (0.47 µg/ml, genetic background: Δrob); 0.021 ± 0.34 (0.47 µg/ml, genetic background: ΔsoxS).

For the compound `C[C@H](CCC(=O)O)[C@H]1CC[C@H]2[C@@H]3CC[C@@H]4C[C@H](O)CC[C@]4(C)[C@H]3C[C@H](O)[C@]12C` [Deoxycholic acid], the “promoter activity interaction Z-score” value is, setting by setting: (24.5 µg/ml, genetic background: wild type) -0.31 ± 0.18; (24.5 µg/ml, genetic background: ΔmarA) -0.0533 ± 0.055; (24.5 µg/ml, genetic background: Δrob) -0.148 ± 0.14; (24.5 µg/ml, genetic background: ΔsoxS) -0.343 ± 0.17; (49.1 µg/ml, genetic background: wild type) -0.0619 ± 0.22; (49.1 µg/ml, genetic background: ΔmarA) -0.261 ± 0.22. The “promoter activity interaction Z-score” value by setting is: (49.1 µg/ml, genetic background: Δrob) -0.128 ± 0.13; (49.1 µg/ml, genetic background: ΔsoxS) -0.203 ± 0.24; (98.1 µg/ml, genetic background: wild type) -0.0956 ± 0.065; (98.1 µg/ml, genetic background: ΔmarA) -0.111 ± 0.12; (98.1 µg/ml, genetic background: Δrob) -0.283 ± 0.077; (98.1 µg/ml, genetic background: ΔsoxS) -0.336 ± 0.16. Also, the “promoter activity interaction Z-score” value is -0.225 ± 0.38 (196.3 µg/ml, genetic background: wild type); -0.118 ± 0.15 (196.3 µg/ml, genetic background: ΔmarA); -0.197 ± 0.065 (196.3 µg/ml, genetic background: Δrob); -0.366 ± 0.062 (196.3 µg/ml, genetic background: ΔsoxS).

These data come from the supplement of paper PMC12282887.
